Drawing on article PMC5700166, this text covers binding signal for 14 sequences.

Assay in all cases: protein-binding microarray (PBM); PBM: ~300 nM protein, 6 mM HEPES pH 7.8, 80 mM KCl, 0.5 mM EDTA, 0.5 mM EGTA, 6% glycerol, 35 ng/ul poly-dIdC, 1% milk, 1 h, room temperature; Ap Aiptasia and Nv Nematostella (sea anemones) / Co Capsaspora / Aq Amphimedon (sponge) / Dm Drosophila / Hu human; RHD is the Rel homology domain; high values mean tight binding
What all share (conditions): dsDNA, one strand shown

The target of one assay is T1, GST-Ap-NF-kB RHD (Exaiptasia pallida (Aiptasia), UniProt A0A913YAJ5 2-422).
T1 sequence: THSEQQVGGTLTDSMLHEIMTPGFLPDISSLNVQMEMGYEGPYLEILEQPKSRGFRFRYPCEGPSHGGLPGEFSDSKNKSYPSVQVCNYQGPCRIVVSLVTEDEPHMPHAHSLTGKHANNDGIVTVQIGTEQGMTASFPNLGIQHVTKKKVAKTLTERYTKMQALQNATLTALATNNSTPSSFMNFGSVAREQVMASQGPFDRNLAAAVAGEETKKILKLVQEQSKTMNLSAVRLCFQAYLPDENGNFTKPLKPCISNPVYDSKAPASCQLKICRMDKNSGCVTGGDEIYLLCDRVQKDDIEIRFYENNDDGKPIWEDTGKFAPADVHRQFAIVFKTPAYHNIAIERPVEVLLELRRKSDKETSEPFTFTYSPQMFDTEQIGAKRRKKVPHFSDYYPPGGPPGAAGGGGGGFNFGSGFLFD

The target of assay [1] is T2, GST-Nv-NF-kB (Cys allele) (Nematostella vectensis, UniProt E5G601 2-411).
T2 sequence: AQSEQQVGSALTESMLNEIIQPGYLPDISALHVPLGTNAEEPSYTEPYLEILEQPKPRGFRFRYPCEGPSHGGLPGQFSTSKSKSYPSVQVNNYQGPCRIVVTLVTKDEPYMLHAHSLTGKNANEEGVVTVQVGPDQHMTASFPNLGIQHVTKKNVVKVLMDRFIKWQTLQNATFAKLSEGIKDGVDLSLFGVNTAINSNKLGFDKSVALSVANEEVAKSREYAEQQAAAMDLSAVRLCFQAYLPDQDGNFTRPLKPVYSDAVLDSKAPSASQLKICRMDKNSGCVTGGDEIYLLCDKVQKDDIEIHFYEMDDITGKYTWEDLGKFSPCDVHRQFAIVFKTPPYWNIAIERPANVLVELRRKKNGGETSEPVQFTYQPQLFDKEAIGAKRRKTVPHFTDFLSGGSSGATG

In a further assay the target is T3, GST-Co-NF-kB (Capsaspora owczarzaki, UniProt F1ARL5 200-546).
T3 sequence: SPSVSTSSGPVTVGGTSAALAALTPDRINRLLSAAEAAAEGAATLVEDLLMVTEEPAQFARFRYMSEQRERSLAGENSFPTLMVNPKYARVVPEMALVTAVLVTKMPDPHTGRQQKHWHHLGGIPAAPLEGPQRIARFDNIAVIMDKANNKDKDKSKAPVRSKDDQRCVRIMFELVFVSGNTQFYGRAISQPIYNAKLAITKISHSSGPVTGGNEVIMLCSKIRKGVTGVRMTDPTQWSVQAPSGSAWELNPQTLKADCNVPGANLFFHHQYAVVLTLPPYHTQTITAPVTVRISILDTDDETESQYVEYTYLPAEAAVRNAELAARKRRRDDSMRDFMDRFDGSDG

Another assay deals with T4, GST-Dm-Relish (Drosophila melanogaster, UniProt Q94527 99-473).
T4 sequence: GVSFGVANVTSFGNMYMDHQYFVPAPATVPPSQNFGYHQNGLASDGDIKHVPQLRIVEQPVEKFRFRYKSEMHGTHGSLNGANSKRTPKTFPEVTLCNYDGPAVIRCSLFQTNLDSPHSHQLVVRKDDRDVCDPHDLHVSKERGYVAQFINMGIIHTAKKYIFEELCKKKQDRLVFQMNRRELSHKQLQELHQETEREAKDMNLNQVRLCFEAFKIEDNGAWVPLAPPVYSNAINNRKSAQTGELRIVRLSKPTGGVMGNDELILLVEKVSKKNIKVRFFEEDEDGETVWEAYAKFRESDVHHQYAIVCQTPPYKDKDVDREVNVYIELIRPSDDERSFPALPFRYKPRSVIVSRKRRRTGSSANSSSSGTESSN

A further assay addresses T5, GST-Aq-NF-kB (Amphimedon queenslandica, UniProt A9Y5G7 2-389).
T5 sequence: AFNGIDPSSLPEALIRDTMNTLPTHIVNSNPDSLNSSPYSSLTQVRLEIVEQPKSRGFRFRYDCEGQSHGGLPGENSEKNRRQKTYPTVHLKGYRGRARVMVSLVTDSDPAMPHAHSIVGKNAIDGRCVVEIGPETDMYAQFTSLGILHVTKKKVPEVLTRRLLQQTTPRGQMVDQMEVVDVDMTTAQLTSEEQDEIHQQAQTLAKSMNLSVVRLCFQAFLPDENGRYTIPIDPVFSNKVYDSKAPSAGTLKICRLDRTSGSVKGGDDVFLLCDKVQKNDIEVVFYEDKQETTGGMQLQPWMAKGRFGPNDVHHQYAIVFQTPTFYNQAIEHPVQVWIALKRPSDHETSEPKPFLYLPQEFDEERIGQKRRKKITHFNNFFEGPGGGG

On to “CCGATTAACATCAACCCCGTTTCTGATGTTAATCGGGTCTTGATTCGCTTGACGCTGCTG”, for which the binding signal is 1.51 z-score with GST-Ap-NF-kB RHD; 1.29 z-score in assay [1]; 1.63 z-score with GST-Co-NF-kB; 1.65 z-score with GST-Dm-Relish; 2.24 z-score in the assay with GST-Aq-NF-kB.
The corresponding values for “CCGATTAACATCAGGGGGGGACCTGATGTTAATCGGGTCTTGATTCGCTTGACGCTGCTG” are 7.43 z-score, 4.15 z-score, 5.99 z-score, 4.96 z-score and 5.51 z-score.
For “CCGATTAACATCAGATGTCCCCCTGATGTTAATCGGGTCTTGATTCGCTTGACGCTGCTG” the same measures were 6.05 z-score, 5.16 z-score, 5.82 z-score, 2.8 z-score and 4.73 z-score.
As to “CCGATTAACATCACAATACCCCCTGATGTTAATCGGGTCTTGATTCGCTTGACGCTGCTG”, the binding signal was 7.39 z-score in the assay with GST-Ap-NF-kB RHD; 4.51 z-score in assay [1]; 4.26 z-score with GST-Co-NF-kB; 4.2 z-score with GST-Dm-Relish; 4.87 z-score with GST-Aq-NF-kB.
The corresponding values for “CCGATTAACATCACAACACCCCCTGATGTTAATCGGGTCTTGATTCGCTTGACGCTGCTG” are 5.03 z-score, 3.99 z-score, 3.14 z-score, 4.4 z-score and 4.65 z-score.
The corresponding values for “CCGATTAACATCACGGGAAACCCTGATGTTAATCGGGTCTTGATTCGCTTGACGCTGCTG” are 4.31 z-score, 4.16 z-score, 3.68 z-score, 7.56 z-score and 5.65 z-score.
The corresponding values for “CCGATTAACATCACGGGGTTGCCTGATGTTAATCGGGTCTTGATTCGCTTGACGCTGCTG” are 1.46 z-score, 1.02 z-score, 1.38 z-score, 2.5 z-score and 2.2 z-score.
Take “CCGATTAACATCAGAATGCCCCCTGATGTTAATCGGGTCTTGATTCGCTTGACGCTGCTG”: the binding signal with GST-Ap-NF-kB RHD amounted to 4.74 z-score; in assay [1] it was 5.02 z-score; with GST-Co-NF-kB it was 2.56 z-score; with GST-Dm-Relish it was 3.56 z-score; in the assay with GST-Aq-NF-kB it was 5.26 z-score.
“CCGATTAACATCAAGGTTTTCCCTGATGTTAATCGGGTCTTGATTCGCTTGACGCTGCTG”: the binding signal with GST-Ap-NF-kB RHD turned out to be 4.36 z-score; in assay [1], 5.34 z-score; in the assay with GST-Co-NF-kB, 4.71 z-score; in the assay with GST-Dm-Relish, 5.1 z-score; with GST-Aq-NF-kB, 5.65 z-score.
Regarding “CCGATTAACATCAGGGAAAGAAATGATGTTAATCGGGTCTTGATTCGCTTGACGCTGCTG”, the binding signal with GST-Ap-NF-kB RHD is 1.61 z-score; in assay [1], 3.74 z-score; with GST-Co-NF-kB, 4.91 z-score; with GST-Dm-Relish, 1.72 z-score; in the assay with GST-Aq-NF-kB, 3.72 z-score.
For “CCGATTAACATCAAGGGAATCCCTGATGTTAATCGGGTCTTGATTCGCTTGACGCTGCTG” the same measures were 6.73 z-score, 6.1 z-score, 2.83 z-score, 9.2 z-score and 6.63 z-score.
Consider “CCGATTAACATCAGGTTTTCCCATGATGTTAATCGGGTCTTGATTCGCTTGACGCTGCTG”, for which the binding signal was found to be 3.58 z-score in the assay with GST-Ap-NF-kB RHD; 3.91 z-score in assay [1]; 4.33 z-score with GST-Co-NF-kB; 5.47 z-score with GST-Dm-Relish; 4.82 z-score with GST-Aq-NF-kB.
The corresponding values for “CCGATTAACATCAAGTGTTTCCCTGATGTTAATCGGGTCTTGATTCGCTTGACGCTGCTG” are 2.2 z-score, 3.22 z-score, 3.78 z-score, 4.7 z-score and 3.79 z-score.
Consider “CCGATTAACATCAGGGATCCCCATGATGTTAATCGGGTCTTGATTCGCTTGACGCTGCTG”, for which the binding signal with GST-Ap-NF-kB RHD turned out to be 7.26 z-score; in assay [1], 4.8 z-score; in the assay with GST-Co-NF-kB, 3.74 z-score; with GST-Dm-Relish, 9.65 z-score; with GST-Aq-NF-kB it was 4.64 z-score.
